Measurements as given in PubChem BioAssay AID651642 (Sanford-Burnham Center for Chemical Genomics, 2012).
Active and inactive are the calls of the source.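 The calls were made as follows: active = average half-effect concentration of 10 µM or less in every one of the four cell panels; inactive = the rest.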

Each compound was assayed on H9c2 (assay: cardiomyocyte survival under oxidative or metabolic stress – cell-based, panel, H9c2 and HL-1, H2O2, 2-deoxyglucose, ATP luminescence, SAR follow-up (AID 651642)). Details: H9c2/HL-1 cardiomyocyte H2O2 oxidative damage, mean of runs, with H2O2.

| SMILES | outcome |
| --- | --- |
| CCOC(=O)c1cccc(NC(=O)CNC(=O)c2cc(-c3cc(OC)c(OC)c(OC)c3)nc3ccccc23)c1 | inactive |
| COc1cc(-c2cc(C(=O)Nc3cccc(C(C)=O)c3)c3ccccc3n2)cc(OC)c1OC | inactive |
| COc1cc(-c2cc(C(=O)NCC(=O)Nc3cccc(C(C)=O)c3)c3ccccc3n2)cc(OC)c1OC | active |
| CCOC(=O)c1cccc(NC(=O)c2cc(-c3cc(OC)c(OC)c(OC)c3)nc3ccccc23)c1 | inactive |
| CCOC(=O)c1cccc(NC(=O)CNC(=O)c2cc(-c3cc(OC)c(OC)c(OC)c3)nc3ccc(Br)cc23)c1 | active |
| CCOC(=O)c1cccc(NC(=O)c2cc(-c3cc(OC)c(OC)c(OC)c3)nc3ccc(Br)cc23)c1 | inactive |
| CCOC(=O)c1cccc(NC(=O)CNC(=O)c2cc(-c3cc(OC)c(OC)c(OC)c3)nc3ccc(F)cc23)c1 | active |
| COc1cc(-c2cc(C(=O)NCC(=O)Nc3cccc(C(C)=O)c3)c3cccc(Cl)c3n2)cc(OC)c1OC | active |
| COc1ccc2c(c1OC)C(=O)N1c3ccccc3C(=O)N(Cc3ccccc3Cl)C21 (configuration not stated) | inactive |
| COc1ccc2nc(-c3cc(OC)c(OC)c(OC)c3)cc(C(=O)NCC(=O)Nc3cccc(C(C)=O)c3)c2c1 | inactive |
| COc1ccc2c(c1OC)C(=O)N1c3ccccc3C(=O)N(Cc3ccncc3)C21 (configuration not stated) | inactive |
| COc1cccc(CNC(=O)CNC(=O)c2cc(-c3cc(OC)c(OC)c(OC)c3)nc3ccccc23)c1 | active |
| CCNC(=O)c1cccc(NC(=O)c2cc(-c3cc(OC)c(OC)c(OC)c3)nc3ccccc23)c1 | active |
| COc1ccc2c(c1OC)C(=O)N1c3ccccc3C(=O)N(Cc3cccc(Cl)c3Cl)C21 (configuration not stated) | inactive |
| COC(=O)CNC(=O)c1cc(-c2cc(OC)c(OC)c(OC)c2)nc2ccccc12 | inactive |
| CCOC(=O)c1cccc(NC(=O)c2cc(-c3cc(OC)c(OC)c(OC)c3)nc3ccc(F)cc23)c1 | inactive |

| SMILES | outcome |
| --- | --- |
| COc1ccc2c(c1OC)C(=O)N1c3ccccc3C(=O)N(Cc3cccc(Br)c3)C21 (configuration not stated) | inactive |
| COc1cc(-c2cc(C(=O)NCC(=O)O)c3ccccc3n2)cc(OC)c1OC | inactive |
| CCOC(=O)c1cccc(NC(=O)CNC(=O)c2cc(-c3cc(OC)c(OC)c(OC)c3)nc3ccc(C)cc23)c1 | active |
| COc1ccc2c(c1OC)C(=O)N1c3ccccc3C(=O)N(Cc3ccccc3F)C21 (configuration not stated) | inactive |
| COc1cc(-c2cc(C(=O)NCC(=O)Nc3cccc(C(C)=O)c3)c3cc(F)ccc3n2)cc(OC)c1OC | active |
| COc1cc(-c2cc(C(=O)NCC(=O)Nc3cccc(C(C)=O)c3)c3cc(Br)ccc3n2)cc(OC)c1OC | active |
| COc1cc(-c2cc(C(=O)Nc3cccc(C(=O)NCc4ccccc4)c3)c3ccccc3n2)cc(OC)c1OC | active |
| CCOC(=O)c1ccc(NC(=O)c2cc(-c3cc(OC)c(OC)c(OC)c3)nc3ccccc23)cc1 | inactive |
| COc1cc(-c2cc(C(=O)Nc3cccc(C(=O)N4CCOCC4)c3)c3ccccc3n2)cc(OC)c1OC | active |
| CCOC(=O)c1ccccc1NC(=O)c1cc(-c2cc(OC)c(OC)c(OC)c2)nc2ccccc12 | inactive |
| COc1cc(-c2cc(C(=O)Nc3cccc(C#N)c3)c3ccccc3n2)cc(OC)c1OC | inactive |
| COc1ccc2c(c1OC)C(=O)N1c3ccccc3C(=O)N(Cc3ccccn3)C21 (configuration not stated) | inactive |
| COc1cc(-c2cc(C(=O)Nc3cccc(C(=O)Nc4ccccc4)c3)c3ccccc3n2)cc(OC)c1OC | active |
| COc1ccc2c(c1OC)C(=O)N1c3ccccc3C(=O)N(Cc3cccc(C)c3)C21 (configuration not stated) | inactive |
| COc1ccc2c(c1OC)C(=O)N1c3ccccc3C(=O)N(Cc3c(Cl)cccc3Cl)C21 (configuration not stated) | inactive |
| COc1ccc2c(c1OC)C(=O)N1c3ccccc3C(=O)N(Cc3ccc(C)cc3)C21 (configuration not stated) | inactive |
